Activity calls are given as the source filed them. How the calls were made is not given here.
Experiment: Vero 76 cell cytotoxicity, dose response, cytotoxicity control for VEEV inhibitor project, set 9 (AID 651930)

Row | SMILES | outcome
1 | CCN1CCN(C(c2nc3ncc([N+](=O)[O-])cc3c(=O)n2-c2ccccc2)C(c2nc3ncc([N+](=O)[O-])cc3c(=O)n2-c2ccccc2)N2CCN(CC)CC2)CC1 (stereo unspecified) | inactive
2 | O=c1c2cc([N+](=O)[O-])ccc2nc(CN2CCNCC2)n1-c1ccccc1 | inactive
3 | O=c1c2cc([N+](=O)[O-])ccc2nc(CN2CCNCC2)n1-c1ccccc1F | inactive
4 | CCN1CCN(Cc2nc3ccc(C#N)cc3c(=O)n2-c2ccccc2)CC1 | inactive
5 | CN1CCN(C)C(=Nc2ccc([N+](=O)[O-])cc2C(=O)Nc2ccccc2)C1 | inactive
6 | O=c1nc(Nc2ccccc2OCc2ccccc2)sc2ncccc12 | inactive
7 | O=c1nc(Nc2ccc(F)cc2)sc2ncccc12 | inactive
8 | O=c1nc(Nc2ccc(OCc3ccccc3)cc2)sc2ncc([N+](=O)[O-])cc12 | inactive
9 | CN(C)c1ccc(-n2c(CN3CCNCC3)nc3ccc([N+](=O)[O-])cc3c2=O)cc1 | inactive
10 | CN1CCN(C)C(=Nc2cc(Cl)c(C#N)cc2C(=O)Nc2ccccc2)C1 | inactive
11 | CCN1CCN(CC2Nc3ccc([N+](=O)[O-])cc3C(=O)N2c2ccccc2F)CC1 (stereo unspecified) | inactive
12 | O=c1nc(Nc2ccc(OCc3ccccc3)cc2)sc2ncccc12 | inactive
13 | COc1ccc(Nc2nc(=O)c3cccnc3s2)cc1 | inactive
14 | CCN(CC)c1nc(=O)c2cccnc2s1 | inactive
15 | CCN1CCN(Cc2nc3ccc(C(=O)O)cc3c(=O)n2-c2ccccc2)CC1 | inactive
16 | CN1CCN(C)C(=Nc2ccc(F)cc2C(=O)Nc2ccccc2)C1 | inactive
17 | CCN1CCN(C)CC1=Nc1ccc([N+](=O)[O-])cc1C(=O)Nc1ccccc1 | inactive
18 | COc1cccc(-n2c(CN3CCNCC3)nc3ccc([N+](=O)[O-])cc3c2=O)c1 | inactive
19 | CCN1CCN(Cc2nc3c([N+](=O)[O-])cccc3c(=O)n2-c2ccccc2)CC1 | inactive
20 | CCN1CCN(Cc2nc3ccc(-c4cccnc4)cc3c(=O)n2-c2ccccc2)CC1 | inactive
21 | CCN1CCN(Cc2nc3ccc([N+](=O)[O-])cc3c(=O)n2-c2ccccc2)CC1 | inactive
